The results in this text go back to ChEMBL document CHEMBL3988442, “University of Dundee, Small-Polar-MMV Screening Library” (2021).

For some assays here: Results with a measured potency or affinity are listed apart.

What all share (design): scale not given: direction of the effect not stated beside the values
In test [1] the target is Protein translocase subunit SecA (Escherichia coli (strain K12)) (UniProt P10408). The test can be described thus: Assay to Identify E. coli SecA ATPase Inhibitors. The class given is functional. The conditions noted are these: 30 µM.
The target in test [2] is T1, Ubiquitin-activating enzyme e1, putative (Leishmania donovani (strain BPK282A1)) (UniProt E9BSI1).
T1 sequence (whole entry): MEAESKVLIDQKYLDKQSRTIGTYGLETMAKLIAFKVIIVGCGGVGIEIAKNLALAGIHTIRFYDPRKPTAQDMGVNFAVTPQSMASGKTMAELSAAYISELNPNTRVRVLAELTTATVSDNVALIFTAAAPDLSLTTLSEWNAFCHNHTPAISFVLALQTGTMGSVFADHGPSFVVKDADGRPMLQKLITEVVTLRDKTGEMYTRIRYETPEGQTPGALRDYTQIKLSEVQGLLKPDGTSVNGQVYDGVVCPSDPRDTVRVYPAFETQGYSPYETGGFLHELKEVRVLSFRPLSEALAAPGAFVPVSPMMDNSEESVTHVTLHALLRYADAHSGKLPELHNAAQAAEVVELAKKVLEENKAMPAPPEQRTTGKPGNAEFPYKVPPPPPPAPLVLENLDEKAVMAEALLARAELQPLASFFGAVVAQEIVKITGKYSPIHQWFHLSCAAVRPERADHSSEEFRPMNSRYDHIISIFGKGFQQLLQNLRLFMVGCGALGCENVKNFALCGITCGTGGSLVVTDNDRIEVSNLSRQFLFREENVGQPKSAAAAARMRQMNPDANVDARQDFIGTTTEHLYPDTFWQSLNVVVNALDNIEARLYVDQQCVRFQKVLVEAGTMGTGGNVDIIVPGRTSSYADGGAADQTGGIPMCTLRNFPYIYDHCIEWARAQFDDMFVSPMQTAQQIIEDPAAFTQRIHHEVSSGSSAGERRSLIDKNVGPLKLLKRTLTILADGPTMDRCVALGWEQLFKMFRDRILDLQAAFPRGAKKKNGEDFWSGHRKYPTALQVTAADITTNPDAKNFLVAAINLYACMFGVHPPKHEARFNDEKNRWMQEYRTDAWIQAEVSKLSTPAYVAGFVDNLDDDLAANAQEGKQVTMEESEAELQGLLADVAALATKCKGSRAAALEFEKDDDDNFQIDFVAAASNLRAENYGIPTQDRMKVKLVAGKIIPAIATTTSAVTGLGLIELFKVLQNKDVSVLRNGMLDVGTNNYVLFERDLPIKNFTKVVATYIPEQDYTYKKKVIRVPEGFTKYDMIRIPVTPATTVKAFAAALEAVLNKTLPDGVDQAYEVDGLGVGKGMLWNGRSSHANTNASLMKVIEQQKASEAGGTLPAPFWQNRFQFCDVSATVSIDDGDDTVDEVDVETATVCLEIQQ
Briefly: Leishmania donovani Ubiquitin Activating Enzyme (LdE1). The format is functional. The conditions noted are these: 30 µM.

The target in test [3] is AMP-activated protein kinase, AMPK (Homo sapiens) (UniProt P54646+O43741+P54619+Q9UGJ0+Q9Y478+Q13131+Q9UGI9). Briefly: AMP-dependent Kinase enzyme assay. An in vitro enzyme assay that detects ADP turnover that is directly proportional to AMPK activity. This uses naive AMPK that is activated during the assay with MK-8722. The format is functional. Particulars: 30 µM.
The target in test [4] is Sialic acid-binding Ig-like lectin 9 (Homo sapiens) (UniProt Q9Y336). Briefly: Hs-Siglec9 ALPHAscreen SOP 20170721. The conditions noted are these: 10 µM. In general terms: In Alpha technology, singlet oxygen from a donor bead excites a nearby acceptor bead.
The subject of the next test is Trypanosoma cruzi. The test can be described thus: Trypanosoma cruzi phosphomannomutase and mannose-1-phosphate guanylyltransferase assay. The class given is functional. Particulars: 10 µM.
The target of test [5] is T2, Arginase-2, mitochondrial (Homo sapiens) (UniProt P78540).
T2 sequence (whole entry): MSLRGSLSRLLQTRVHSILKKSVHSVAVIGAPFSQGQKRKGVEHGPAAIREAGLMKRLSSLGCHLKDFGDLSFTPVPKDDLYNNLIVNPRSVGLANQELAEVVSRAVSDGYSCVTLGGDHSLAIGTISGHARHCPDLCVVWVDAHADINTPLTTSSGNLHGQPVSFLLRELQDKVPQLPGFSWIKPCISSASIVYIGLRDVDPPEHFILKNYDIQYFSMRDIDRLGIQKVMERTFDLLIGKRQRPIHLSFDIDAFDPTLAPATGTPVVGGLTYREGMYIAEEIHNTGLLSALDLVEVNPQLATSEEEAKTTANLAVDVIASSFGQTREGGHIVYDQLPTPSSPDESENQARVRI
The test can be described thus: in vitro enzyme assay to detect the production of urea directly proportional to the activity of Arginase II. Also: in the data most compounds retested in dose-response had high values. The format is functional. Particulars: 33.3 µM.

Test [6] addresses T3, Proteasome subunit beta (Trypanosoma cruzi) (UniProt O96673).
T3 sequence (whole entry): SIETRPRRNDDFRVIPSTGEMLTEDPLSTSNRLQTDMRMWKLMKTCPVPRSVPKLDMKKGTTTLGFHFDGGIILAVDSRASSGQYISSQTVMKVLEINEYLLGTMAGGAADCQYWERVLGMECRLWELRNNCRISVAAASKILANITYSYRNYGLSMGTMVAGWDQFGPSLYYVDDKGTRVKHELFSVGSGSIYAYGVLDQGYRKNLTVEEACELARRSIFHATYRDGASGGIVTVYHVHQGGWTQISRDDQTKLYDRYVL
Briefly: Trypanosoma cruzi proteasome chymotrypsin-like activity (TcProtChymo) assay. Also: in the data most compounds retested in dose-response had high values. The format is functional. The conditions noted are these: 9.37 µM.

A further test is filed under the species Homo sapiens. Briefly: To identify inhibition of the IFN signalling (Jak-Stat) pathway via expression of an eGFP reporter gene under the control of an IFN-stimulated response element (ISRE) containing MxA promoter. The class given is functional. The conditions noted are these: 30 µM. On the technique in general: A reporter such as luciferase makes a cellular process visible.

For test [7], the target named is T4, Tyrosyl-tRNA synthetase, putative (Trypanosoma cruzi (strain CL Brener)) (UniProt Q4DSP6).
T4 sequence (whole entry): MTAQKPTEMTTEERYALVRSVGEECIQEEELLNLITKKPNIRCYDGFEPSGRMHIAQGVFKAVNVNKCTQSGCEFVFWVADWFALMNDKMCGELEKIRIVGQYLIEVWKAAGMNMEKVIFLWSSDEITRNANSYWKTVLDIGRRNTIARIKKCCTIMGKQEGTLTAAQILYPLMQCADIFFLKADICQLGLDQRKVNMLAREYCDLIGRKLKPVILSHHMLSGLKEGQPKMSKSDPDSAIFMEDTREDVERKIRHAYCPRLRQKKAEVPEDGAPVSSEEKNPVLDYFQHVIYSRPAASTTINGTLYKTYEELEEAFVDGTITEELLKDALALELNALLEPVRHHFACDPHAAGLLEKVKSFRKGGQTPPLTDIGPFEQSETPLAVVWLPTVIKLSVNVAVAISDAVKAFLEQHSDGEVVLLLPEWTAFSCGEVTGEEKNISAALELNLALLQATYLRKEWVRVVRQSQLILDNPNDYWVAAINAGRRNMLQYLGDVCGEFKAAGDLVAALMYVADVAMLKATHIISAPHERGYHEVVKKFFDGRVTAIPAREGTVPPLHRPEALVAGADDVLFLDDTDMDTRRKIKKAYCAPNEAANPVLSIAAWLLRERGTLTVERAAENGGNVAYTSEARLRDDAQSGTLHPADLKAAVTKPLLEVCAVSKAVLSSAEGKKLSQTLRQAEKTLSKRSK
Briefly: Trypanosoma cruzi tyrosyl tRNA synthetase (TcYRS) _High Tyrosine SOP. Also: in the data most compounds retested in dose-response had high values. The class given is functional. Particulars: 30 µM.

The target of test [8] is T4, Tyrosyl-tRNA synthetase, putative (Trypanosoma cruzi (strain CL Brener)). Briefly: Trypanosoma cruzi tyrosyl tRNA synthetase (TcYRS) SOP. The class given is functional. The conditions noted are these: 30 µM.
Test [9] addresses Chromo domain-containing protein 1 (Saccharomyces cerevisiae (strain ATCC 204508 / S288c) (Baker's yeast)) (UniProt P32657). The test can be described thus: ScCHD-1 Enzyme Inhibition Assay. Also: in the data most compounds retested in dose-response had high values. The format is functional. Particulars: 30 µM.

Chain of Protein translocase subunit SecA (Escherichia coli (strain K12)) (P10408 whole entry): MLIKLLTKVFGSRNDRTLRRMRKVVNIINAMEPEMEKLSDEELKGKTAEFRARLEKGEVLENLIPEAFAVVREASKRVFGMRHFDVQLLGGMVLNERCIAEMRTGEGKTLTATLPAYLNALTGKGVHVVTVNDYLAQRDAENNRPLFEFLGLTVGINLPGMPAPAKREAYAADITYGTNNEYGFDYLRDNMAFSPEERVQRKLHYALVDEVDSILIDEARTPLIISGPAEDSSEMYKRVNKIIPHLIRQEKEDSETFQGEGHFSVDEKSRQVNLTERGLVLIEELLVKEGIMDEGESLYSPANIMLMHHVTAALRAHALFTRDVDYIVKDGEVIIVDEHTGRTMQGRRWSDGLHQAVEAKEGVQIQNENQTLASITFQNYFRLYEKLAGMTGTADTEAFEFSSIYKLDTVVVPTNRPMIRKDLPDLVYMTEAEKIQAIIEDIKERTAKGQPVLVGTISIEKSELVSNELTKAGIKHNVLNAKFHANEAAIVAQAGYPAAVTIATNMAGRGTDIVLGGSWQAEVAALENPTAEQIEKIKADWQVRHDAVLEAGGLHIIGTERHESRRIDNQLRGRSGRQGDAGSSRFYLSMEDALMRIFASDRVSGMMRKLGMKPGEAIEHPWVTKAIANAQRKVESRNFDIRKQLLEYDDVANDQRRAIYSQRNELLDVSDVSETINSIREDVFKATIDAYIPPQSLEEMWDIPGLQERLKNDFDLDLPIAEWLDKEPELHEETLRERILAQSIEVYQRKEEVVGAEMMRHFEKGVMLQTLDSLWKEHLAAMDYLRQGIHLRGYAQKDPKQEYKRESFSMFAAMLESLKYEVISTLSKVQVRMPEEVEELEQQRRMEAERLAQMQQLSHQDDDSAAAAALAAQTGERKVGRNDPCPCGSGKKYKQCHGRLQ
Chain of Sialic acid-binding Ig-like lectin 9 (Homo sapiens) (Q9Y336 whole entry): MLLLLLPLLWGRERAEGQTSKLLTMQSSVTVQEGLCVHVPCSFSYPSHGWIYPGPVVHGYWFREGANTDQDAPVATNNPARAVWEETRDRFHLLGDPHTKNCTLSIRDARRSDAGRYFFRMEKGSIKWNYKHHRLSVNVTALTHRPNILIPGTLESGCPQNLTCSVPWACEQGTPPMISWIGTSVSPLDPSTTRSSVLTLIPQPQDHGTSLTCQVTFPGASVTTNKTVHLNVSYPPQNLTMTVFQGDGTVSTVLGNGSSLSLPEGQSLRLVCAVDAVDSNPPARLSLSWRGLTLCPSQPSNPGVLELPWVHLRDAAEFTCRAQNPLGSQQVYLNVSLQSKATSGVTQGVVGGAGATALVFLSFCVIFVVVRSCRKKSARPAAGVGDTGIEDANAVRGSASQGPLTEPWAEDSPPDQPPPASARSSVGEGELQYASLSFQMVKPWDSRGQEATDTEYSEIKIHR
Chain of Chromo domain-containing protein 1 (Saccharomyces cerevisiae (strain ATCC 204508 / S288c) (Baker's yeast)) (P32657 whole entry, the tested form may be a part): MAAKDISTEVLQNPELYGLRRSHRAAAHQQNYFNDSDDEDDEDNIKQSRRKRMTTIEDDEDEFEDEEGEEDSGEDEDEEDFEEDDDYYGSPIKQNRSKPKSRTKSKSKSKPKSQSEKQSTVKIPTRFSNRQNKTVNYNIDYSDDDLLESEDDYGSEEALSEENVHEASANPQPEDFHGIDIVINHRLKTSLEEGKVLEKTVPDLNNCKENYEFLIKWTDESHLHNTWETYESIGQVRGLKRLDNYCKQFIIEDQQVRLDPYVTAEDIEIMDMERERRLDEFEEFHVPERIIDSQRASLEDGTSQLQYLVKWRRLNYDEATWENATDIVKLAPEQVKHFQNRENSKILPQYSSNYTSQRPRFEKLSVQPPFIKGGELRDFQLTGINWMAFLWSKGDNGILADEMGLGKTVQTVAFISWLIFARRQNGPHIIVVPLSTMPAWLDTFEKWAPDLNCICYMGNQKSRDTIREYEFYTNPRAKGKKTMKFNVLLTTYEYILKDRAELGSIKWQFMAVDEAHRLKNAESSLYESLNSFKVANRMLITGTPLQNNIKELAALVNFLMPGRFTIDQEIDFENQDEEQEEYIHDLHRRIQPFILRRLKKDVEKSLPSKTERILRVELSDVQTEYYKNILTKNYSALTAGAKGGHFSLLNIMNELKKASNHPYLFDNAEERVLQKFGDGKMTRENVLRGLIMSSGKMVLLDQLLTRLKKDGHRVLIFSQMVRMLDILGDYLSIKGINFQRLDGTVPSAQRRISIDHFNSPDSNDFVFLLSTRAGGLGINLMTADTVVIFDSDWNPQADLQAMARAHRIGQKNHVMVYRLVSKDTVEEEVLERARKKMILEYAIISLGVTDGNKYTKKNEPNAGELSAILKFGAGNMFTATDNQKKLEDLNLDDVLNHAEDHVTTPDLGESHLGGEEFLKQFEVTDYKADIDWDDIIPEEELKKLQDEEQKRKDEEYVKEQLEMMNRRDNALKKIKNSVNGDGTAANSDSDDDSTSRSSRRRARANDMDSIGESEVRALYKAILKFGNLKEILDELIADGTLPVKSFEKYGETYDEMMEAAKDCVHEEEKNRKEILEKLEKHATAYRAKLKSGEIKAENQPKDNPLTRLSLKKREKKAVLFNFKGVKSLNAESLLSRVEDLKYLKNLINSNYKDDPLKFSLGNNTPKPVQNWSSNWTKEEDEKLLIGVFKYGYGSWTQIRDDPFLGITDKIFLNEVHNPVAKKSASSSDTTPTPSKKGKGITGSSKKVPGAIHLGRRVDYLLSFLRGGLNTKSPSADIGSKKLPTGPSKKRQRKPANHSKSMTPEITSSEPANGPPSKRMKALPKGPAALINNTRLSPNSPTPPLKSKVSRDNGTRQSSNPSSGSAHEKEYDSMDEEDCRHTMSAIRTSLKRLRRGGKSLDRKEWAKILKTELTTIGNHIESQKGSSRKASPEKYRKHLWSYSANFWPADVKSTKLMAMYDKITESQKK

`CC1c2ncc(CNC(=O)C3CC3)n2CCN1Cc1cnn(C)c1` (stereo not given): the Percent Effect in test [1] was -0.181%; in test [2], 8%; in test [3], -3.48%; in [4], -1.35%; in the test on Trypanosoma cruzi, 6.56%; in test [5] it was -55.4%. The Percent Effect was 13.8% in test [6]; 5.07% in the test filed under Homo sapiens; 3.12% in test [7]; 12.5% in test [8]; -7.95% in [9].
As to `Cc1cc(-c2cnc(NC3CCCC3)nc2-c2ccoc2C)on1`, the Percent Effect is -2.76% in test [1]; 14.9% in test [2]; 65.2% in test [3]; 4.01% in test [4]; 0.395% in the test with Trypanosoma cruzi; -0.696% in test [5]. In addition, the Percent Effect in test [6] is 5.77%; in the test listed under Homo sapiens, 14.7%; in [7], 6.45%; in test [8], 3.9%; in test [9], -16%.
As to `COc1ccc(C2CC(=O)Oc3cc(C)[nH]c(=O)c32)cc1` (stereo not given), the Percent Effect in test [1] was -5.52%; in [2] it was 6.67%; in test [3], 5.42%; in test [4], 2.83%; with Trypanosoma cruzi it was 4.13%; in test [5], -0.528%. Also, the Percent Effect in [6] was 11.1%; in the test filed under Homo sapiens it was 3.33%; in test [7], 2.12%; in test [8], 5.13%; in [9], -1.69%.
For `CC(=O)NCC(=O)N1Cc2nccn2CC(Cn2cccn2)C1` (stereo not given), the Percent Effect in test [1] is -2.33%; in test [2], -2.7%; in test [3], 5.56%; in test [4] it was -2.67%; in the test on Trypanosoma cruzi, -5.38%; in test [5], 1.59%. In addition, the Percent Effect is 18.6% in test [6]; 3.41% in the test filed under Homo sapiens; 5.41% in test [7]; 7.69% in [8]; -0.528% in [9].
As for `Cc1cccc(N2CCN(CCCNC(=O)c3nccn3C)CC2)c1`, the Percent Effect was -2.68% in [1]; 5.41% in [2]; -5.72% in [3]; -1.22% in test [4]; 4.49% in the test on Trypanosoma cruzi; 38.3% in test [5]. Also, the Percent Effect was 12.9% in test [6]; 7.26% in the test filed under Homo sapiens; 11.9% in test [7]; 18.3% in test [8]; -2.27% in test [9].
On to `O=C(O)c1nnn(-c2ccc(OC(F)(F)F)cc2)c1-c1ccncc1`, for which the Percent Effect in test [1] is -2.53%; in [2], 21.1%; in test [3], -1.66%; in test [4], -2.5%; with Trypanosoma cruzi, 3.8%; in test [5], 3.55%. For the same compound, the Percent Effect in test [6] worked out at 20.4%; in the test filed under Homo sapiens, 2.21%; in [7], 3.19%; in test [8], 15.6%; in test [9] it was 41.3%.
Turning to `Cn1cc(C[C@H]2[C@H](N3CCOCC3)CCN2C(=O)c2ccco2)cn1`, the Percent Effect is -7.84% in [1]; 5.33% in [2]; 7.06% in test [3]; -0.822% in test [4]; -7.09% in the test with Trypanosoma cruzi; -0.699% in test [5]. For the same compound, the Percent Effect in [6] was 7.49%; in the test listed under Homo sapiens, 21.2%; in [7] it was 2.13%; in test [8], 6.41%; in [9] it was -4.64%.
Turning to `CNC(=O)c1ccc(C(=O)N2CCCC2c2cnn(C)c2)cn1` (stereo not given), the Percent Effect in test [1] is -3.23%; in test [2], 7.89%; in [3] it was -6.87%; in test [4], 5.79%; with Trypanosoma cruzi it was 3.08%; in [5], -2.88%. For the same compound, the Percent Effect in [6] is 9.05%; in the test listed under Homo sapiens, -13.2%; in test [7], 5.42%; in test [8] it was 6.17%; in [9], -6.61%.
For `COc1cccc2ccn(CCC(=O)N3CCCC(C(=O)O)C3)c12` (stereo not given), the Percent Effect in [1] is -7.04%; in [2], 21.1%; in test [3], 5.95%; in test [4], -0.508%; with Trypanosoma cruzi, 3.8%; in test [5] it was -1.18%. The Percent Effect in [6] is 14.1%; in the test filed under Homo sapiens, 6.03%; in test [7] it was 2.13%; in test [8], 10.4%; in test [9], -7.67%.
As for `Cc1cc2ccccc2n1CCC(=O)NCc1ncc[nH]1`, the Percent Effect is -2.35% in [1]; 14.9% in [2]; 6.43% in test [3]; -8.05% in test [4]; -4.74% in the test on Trypanosoma cruzi; -1.16% in test [5]. For the same compound, the Percent Effect in test [6] is 15.6%; in the test filed under Homo sapiens it was 13.5%; in [7], 11.8%; in test [8] it was 16.9%; in test [9], -9.55%.
